Results from publication PMC7862700, “An all-to-all approach to the identification of sequence-specific readers for epigenetic DNA modifications on cytosine”.

Key:
Test in all cases: DAPPL (digital affinity profiling via proximity ligation, sequencing); 10 mM Tris-HCl pH 7.5, 50 mM NaCl, 1 mM DTT, 4% glycerol, room temperature, 30 min; GST-TFs on glutathione beads, 16-mer random dsDNA library, 0.1% formaldehyde crosslink after washing; high values mean tight binding
Settings in all cases: protein: recombinant; tags: N-terminal GST; dsDNA, one strand shown
FLI1 = molecular target: T1, FLI1 (Homo sapiens, UniProt Q01543 1-452)
T1 sequence: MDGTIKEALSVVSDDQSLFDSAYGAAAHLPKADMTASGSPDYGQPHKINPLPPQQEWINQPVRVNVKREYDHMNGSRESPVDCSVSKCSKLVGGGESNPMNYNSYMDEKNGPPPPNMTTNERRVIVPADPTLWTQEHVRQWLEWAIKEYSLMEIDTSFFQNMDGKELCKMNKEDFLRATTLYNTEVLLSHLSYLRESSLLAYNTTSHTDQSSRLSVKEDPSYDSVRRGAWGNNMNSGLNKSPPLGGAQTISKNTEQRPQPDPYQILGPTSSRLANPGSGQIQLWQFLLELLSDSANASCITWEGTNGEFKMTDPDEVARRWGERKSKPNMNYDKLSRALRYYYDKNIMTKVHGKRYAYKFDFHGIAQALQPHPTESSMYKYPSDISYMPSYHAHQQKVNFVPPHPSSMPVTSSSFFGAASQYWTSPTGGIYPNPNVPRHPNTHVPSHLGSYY
How it was run: (§1)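 Pools were built from human transcription factors expressed in yeast as GST fusions, captured on glutathione beads and DNA-barcoded, along with a tag-only sample. Incubation with 200 nmole of a 16-mer random double-stranded DNA library lasted 30 min at room temperature in Tris/NaCl/DTT/glycerol buffer, and was followed by washing, 0.1% formaldehyde crosslinking, proximity ligation, PCR amplification and Illumina NextSeq500 sequencing. Binding signal is the quotient of each hexamer's read frequency for a factor and its frequency for the tag-only sample.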

ELK1 = molecular target: T2, ELK1 (Homo sapiens, UniProt P19419 1-428)
T2 sequence: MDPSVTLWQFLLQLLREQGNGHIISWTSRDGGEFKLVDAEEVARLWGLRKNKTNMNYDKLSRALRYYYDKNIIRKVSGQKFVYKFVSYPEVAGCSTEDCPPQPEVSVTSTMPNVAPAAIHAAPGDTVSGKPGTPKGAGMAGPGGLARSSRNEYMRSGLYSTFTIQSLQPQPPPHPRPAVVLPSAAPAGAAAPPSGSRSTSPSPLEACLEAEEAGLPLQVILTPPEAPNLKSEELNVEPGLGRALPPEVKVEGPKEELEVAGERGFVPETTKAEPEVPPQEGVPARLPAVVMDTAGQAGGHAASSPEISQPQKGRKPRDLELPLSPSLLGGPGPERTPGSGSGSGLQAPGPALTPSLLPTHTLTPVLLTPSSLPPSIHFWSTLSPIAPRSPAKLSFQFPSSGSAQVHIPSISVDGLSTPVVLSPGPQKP
How it was run: as §1

GABPA = molecular target: T3, GABPA (Homo sapiens, UniProt Q06546 1-454)
T3 sequence: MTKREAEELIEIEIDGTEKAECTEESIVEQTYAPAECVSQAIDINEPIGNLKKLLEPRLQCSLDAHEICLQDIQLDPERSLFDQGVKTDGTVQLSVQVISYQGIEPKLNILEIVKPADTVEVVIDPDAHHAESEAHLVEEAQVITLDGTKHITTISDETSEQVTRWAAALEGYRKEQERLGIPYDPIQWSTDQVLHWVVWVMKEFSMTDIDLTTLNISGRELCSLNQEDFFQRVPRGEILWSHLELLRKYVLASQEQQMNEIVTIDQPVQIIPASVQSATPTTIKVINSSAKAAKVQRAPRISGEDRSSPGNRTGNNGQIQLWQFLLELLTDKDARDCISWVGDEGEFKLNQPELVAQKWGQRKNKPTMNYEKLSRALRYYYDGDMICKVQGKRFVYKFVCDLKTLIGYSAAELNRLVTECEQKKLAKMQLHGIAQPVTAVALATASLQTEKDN
How it was run: as §1

ERG = molecular target: T4, ERG (Homo sapiens, UniProt P11308 1-479)
T4 sequence: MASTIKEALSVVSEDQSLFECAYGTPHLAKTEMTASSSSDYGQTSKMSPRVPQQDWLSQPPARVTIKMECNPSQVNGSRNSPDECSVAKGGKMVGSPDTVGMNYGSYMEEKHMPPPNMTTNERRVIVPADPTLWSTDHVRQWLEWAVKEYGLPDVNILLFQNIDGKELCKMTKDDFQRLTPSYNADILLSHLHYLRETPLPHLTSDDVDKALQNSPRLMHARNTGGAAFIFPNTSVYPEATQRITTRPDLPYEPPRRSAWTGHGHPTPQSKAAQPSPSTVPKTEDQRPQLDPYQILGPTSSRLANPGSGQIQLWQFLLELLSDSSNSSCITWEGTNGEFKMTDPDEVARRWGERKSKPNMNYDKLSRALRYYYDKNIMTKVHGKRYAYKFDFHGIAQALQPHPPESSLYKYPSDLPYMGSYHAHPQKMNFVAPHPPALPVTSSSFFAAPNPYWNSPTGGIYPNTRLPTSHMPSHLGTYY
How it was run: as §1

ELF1 = ELF1 (Homo sapiens, UniProt P32519 1-619)
How it was run: as §1

EHF = molecular target: T5, EHF (Homo sapiens, UniProt Q9NZC4 1-300)
T5 sequence: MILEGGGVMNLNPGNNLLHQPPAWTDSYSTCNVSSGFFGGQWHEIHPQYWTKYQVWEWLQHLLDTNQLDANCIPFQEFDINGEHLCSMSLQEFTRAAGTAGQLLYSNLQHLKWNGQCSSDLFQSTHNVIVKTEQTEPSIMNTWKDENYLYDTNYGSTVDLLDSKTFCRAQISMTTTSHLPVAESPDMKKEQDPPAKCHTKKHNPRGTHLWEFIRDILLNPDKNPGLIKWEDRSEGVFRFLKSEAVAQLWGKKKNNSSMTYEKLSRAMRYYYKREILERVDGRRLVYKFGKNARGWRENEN
How it was run: as §1

SPI1 = SPI1 (Homo sapiens, UniProt P17947 1-270)
How it was run: as §1

SPIB = SPIB (Homo sapiens, UniProt Q01892 1-262)
How it was run: as §1

ELK3 = molecular target: T6, ELK3 (Homo sapiens, UniProt P41970 1-407)
T6 sequence: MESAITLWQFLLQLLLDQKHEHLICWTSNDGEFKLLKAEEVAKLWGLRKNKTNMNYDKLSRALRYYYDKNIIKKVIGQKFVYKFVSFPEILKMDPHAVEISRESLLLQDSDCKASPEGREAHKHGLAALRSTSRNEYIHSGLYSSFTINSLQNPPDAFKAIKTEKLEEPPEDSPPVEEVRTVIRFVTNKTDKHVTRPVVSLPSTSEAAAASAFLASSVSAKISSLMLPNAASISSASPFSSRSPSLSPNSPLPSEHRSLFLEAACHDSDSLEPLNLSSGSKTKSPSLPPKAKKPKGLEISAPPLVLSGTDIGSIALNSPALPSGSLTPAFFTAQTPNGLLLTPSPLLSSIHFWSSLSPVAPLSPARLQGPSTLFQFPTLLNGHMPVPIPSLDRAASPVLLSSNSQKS
How it was run: as §1

Chain of ELF1 (P32519 whole entry): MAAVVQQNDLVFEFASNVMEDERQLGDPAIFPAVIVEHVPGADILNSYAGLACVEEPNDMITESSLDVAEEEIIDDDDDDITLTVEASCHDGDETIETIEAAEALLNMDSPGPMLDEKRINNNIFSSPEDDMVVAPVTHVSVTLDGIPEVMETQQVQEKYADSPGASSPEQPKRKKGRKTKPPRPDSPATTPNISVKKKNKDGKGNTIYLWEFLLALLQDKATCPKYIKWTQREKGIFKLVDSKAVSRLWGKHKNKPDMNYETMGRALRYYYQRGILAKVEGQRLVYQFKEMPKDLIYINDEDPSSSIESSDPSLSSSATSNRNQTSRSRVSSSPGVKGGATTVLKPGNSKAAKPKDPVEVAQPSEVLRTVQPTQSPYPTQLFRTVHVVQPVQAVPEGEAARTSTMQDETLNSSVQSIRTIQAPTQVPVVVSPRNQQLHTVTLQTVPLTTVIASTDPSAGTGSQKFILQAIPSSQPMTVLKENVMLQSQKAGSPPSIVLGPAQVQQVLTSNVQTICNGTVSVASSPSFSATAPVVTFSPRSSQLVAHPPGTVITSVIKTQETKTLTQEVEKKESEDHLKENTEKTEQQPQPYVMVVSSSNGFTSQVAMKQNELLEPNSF
Chain of SPIB (Q01892 whole entry): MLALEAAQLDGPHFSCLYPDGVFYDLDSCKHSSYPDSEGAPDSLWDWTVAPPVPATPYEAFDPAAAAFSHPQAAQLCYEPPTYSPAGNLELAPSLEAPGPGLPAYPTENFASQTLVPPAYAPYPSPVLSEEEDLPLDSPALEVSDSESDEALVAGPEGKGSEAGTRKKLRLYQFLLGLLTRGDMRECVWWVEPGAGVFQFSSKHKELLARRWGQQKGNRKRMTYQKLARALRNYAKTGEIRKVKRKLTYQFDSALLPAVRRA

GTAGCT
binding signal (FLI1): 1.15 fold enrichment (6-mer frequency, TF over GST control) | binding signal (ELK1): 1.08 fold enrichment (6-mer frequency, TF over GST control) | binding signal (GABPA): 1.12 fold enrichment (6-mer frequency, TF over GST control) | binding signal (ERG): 1.05 fold enrichment (6-mer frequency, TF over GST control) | binding signal (ELF1): 1.06 fold enrichment (6-mer frequency, TF over GST control) | binding signal (EHF): 1.12 fold enrichment (6-mer frequency, TF over GST control) | binding signal (SPI1): 1.09 fold enrichment (6-mer frequency, TF over GST control) | binding signal (SPIB): 1.18 fold enrichment (6-mer frequency, TF over GST control) | binding signal (ELK3): 1.07 fold enrichment (6-mer frequency, TF over GST control)
